# Laboratory results taken from PubChem BioAssay (NCATS).
# Values without a mark were called inactive. Inconclusive results are not listed. Calls of active or inactive are those of the source. Unless noted, the call rests on the fitted dose curve; in most records, active means well fitted curve in either direction with a large enough effect (not every such curve was filed as active); inconclusive means small, poorly fitted or top-dose-only effect, or another doubt; inactive means flat fitted curve, though single readings scatter.
# How the values were obtained:
# [1] = AP1 Signaling Pathway (AID 357); conditions: ME-180 AP-1-bla reporter, EGF-induced, beta-lactamase ratio, 5 h; at 17.2 µM (top of the series) unless noted; further: on the % scale 0 is the no-effect control and ±100 the full control effect
# In short: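 AP-1-bla ME-180 cells with beta-lactamase reporter under AP-1 response element, stimulated with EC50 EGF; compounds titrated, 5 hours at 37 degrees Celsius. CCF4 read at 460/530 nm ratio; positive and negative modulators judged by AC50.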
# [2] = NFAT Signaling Pathway (AID 444); conditions: Jurkat NFAT-bla M1, carbachol, beta-lactamase ratio, 5 h; at 17.2 µM (top of the series) unless noted;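 further: carbachol stimulus at about its EC50 of 1 µM final; on the % scale 0 is the no-effect control and ±100 the full control effect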
# In short: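 Read-out: CCF4 FRET ratio (460 nm/530 nm) after 1 h RT dye loading, used for %activity and AC50 from titration series. Cells: Jurkat NFAT-β-lactamase/M1 line, treated with compound plus 1 uM carbachol for 5 h, 37 °C.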
# [3] = Stat Signaling Pathway (AID 446); conditions: ME-180 SIE beta-lactamase reporter, IL-6 stimulated, 5 h; at 17.2 µM (top of the series) unless noted;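 further: ME-180 cervical cancer cells given 40 pM IL-6 alongside compound; SIE-controlled beta-lactamase reporter measured as 460/530 nm FRET emission ratio; on the % scale 0 is the no-effect control and ±100 the full control effect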
# In short: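 IL-6/STAT signaling read in ME-180 cells via an SIE beta-lactamase reporter. Stimulus was 40 pM IL-6 (its AC50) for 5 hrs, so both activation and inhibition register.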
# [4] = target: Glucocorticoid receptor (Homo sapiens) (UniProt P04150); assay: GR-GFP Redistribution (AID 450;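 active means compounds whose dose series gives a full or clear partial fitted curve of increased nuclear translocation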; further: potency means the concentration at half of the fitted maximal effect)
# Glucocorticoid receptor (Homo sapiens), sequence (P04150 whole entry, looked up): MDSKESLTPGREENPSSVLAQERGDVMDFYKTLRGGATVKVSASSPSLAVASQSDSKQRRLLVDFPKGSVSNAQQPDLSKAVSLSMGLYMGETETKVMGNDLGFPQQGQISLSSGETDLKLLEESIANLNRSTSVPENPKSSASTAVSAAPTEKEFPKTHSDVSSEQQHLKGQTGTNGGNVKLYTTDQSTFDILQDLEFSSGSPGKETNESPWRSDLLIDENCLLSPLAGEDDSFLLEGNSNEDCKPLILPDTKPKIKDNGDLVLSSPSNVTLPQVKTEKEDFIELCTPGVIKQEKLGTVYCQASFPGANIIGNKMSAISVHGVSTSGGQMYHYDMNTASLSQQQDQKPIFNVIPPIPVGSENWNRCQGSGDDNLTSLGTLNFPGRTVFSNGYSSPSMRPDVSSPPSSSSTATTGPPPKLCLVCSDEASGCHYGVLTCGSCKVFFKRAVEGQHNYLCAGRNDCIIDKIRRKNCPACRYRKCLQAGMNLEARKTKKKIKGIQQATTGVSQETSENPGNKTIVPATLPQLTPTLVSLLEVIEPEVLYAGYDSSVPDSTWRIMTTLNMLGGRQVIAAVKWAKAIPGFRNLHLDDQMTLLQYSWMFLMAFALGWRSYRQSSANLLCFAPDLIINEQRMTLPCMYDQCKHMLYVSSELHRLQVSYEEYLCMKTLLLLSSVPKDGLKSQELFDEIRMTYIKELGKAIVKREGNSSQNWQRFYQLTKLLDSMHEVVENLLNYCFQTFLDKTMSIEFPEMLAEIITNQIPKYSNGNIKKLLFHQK
# [5] = qHTS Assay for Identification of Small Molecule Agonists for Hypoxia Response Element Signaling Pathway (AID 914; active means well fitted activation curve with a large enough effect in the signal ratio, with a control signal flat, not every such curve was filed as active; the % refers to the signal ratio; further: potency means the concentration at half of the fitted maximal effect; on activation: % of control where 0% means no effect); conditions: ME-180 (cervical carcinoma) HRE-bla reporter, beta-lactamase ratio, CoCl2, 17 h; activation: hits give high values
# In short: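 HRE-bla ME-180 cells, overnight plating in Opti-MEM with 0.5% dialyzed FBS; cpd titration + EC50 CoCl2, 17 h, 37 degrees Celsius; CCF4 2.5 h RT; 460/530 nm ratio; AC50.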
# [6] = target: Tyrosyl-DNA phosphodiesterase 1 (Homo sapiens) (UniProt Q9NUW8); assay: Confirmation Assay for Inhibitors of Tyrosyl-DNA Phosphodiesterase (TDP1) (AID 489007; active means well fitted curve in the direction sought with a large enough effect; an effect the other way counts as inactive or inconclusive; further: potency means the concentration at half of the fitted maximal effect; nearly all actives have a fitted effect of over 40% in size); conditions: recombinant human TDP1 enzymatic activity, dose-response
# Tyrosyl-DNA phosphodiesterase 1 (Homo sapiens), sequence (Q9NUW8 whole entry, looked up): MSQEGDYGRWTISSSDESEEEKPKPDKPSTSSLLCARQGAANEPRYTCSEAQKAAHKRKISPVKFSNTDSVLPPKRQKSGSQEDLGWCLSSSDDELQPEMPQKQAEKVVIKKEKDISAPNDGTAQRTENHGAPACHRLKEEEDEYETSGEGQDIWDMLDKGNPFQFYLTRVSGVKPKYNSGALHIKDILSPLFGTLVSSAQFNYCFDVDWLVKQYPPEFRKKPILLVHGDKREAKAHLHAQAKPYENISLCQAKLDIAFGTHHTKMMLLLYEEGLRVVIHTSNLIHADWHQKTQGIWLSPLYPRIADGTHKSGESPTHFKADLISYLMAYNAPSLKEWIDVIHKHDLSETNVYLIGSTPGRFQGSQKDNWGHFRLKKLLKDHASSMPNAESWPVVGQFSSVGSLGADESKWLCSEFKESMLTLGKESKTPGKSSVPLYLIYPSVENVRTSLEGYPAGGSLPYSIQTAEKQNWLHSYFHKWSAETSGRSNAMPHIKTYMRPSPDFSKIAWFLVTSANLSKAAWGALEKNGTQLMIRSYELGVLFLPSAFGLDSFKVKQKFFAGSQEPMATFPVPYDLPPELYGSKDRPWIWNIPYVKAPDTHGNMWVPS
# In short: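 Recombinant E. coli-expressed Tdp1 (1 nM final) was preincubated with compounds 15 min at room temperature, then reacted 5 min with 15 nM 5'-biotin/3'-phosphotyrosine-FITC DNA substrate; cleavage read as loss of AlphaScreen signal (10 ug/ml beads, 10 min).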
# [7] = target: Cytochrome P450 3A4 (Homo sapiens) (UniProt P08684); assay: qHTS Assay for Activators of Cytochrome P450 3A4 (AID 885; active means well fitted curve in the direction sought with a large enough effect; an effect the other way counts as inactive or inconclusive; further: nearly all actives have a fitted effect of over 65% in size)
# Cytochrome P450 3A4 (Homo sapiens), sequence (P08684 whole entry, looked up): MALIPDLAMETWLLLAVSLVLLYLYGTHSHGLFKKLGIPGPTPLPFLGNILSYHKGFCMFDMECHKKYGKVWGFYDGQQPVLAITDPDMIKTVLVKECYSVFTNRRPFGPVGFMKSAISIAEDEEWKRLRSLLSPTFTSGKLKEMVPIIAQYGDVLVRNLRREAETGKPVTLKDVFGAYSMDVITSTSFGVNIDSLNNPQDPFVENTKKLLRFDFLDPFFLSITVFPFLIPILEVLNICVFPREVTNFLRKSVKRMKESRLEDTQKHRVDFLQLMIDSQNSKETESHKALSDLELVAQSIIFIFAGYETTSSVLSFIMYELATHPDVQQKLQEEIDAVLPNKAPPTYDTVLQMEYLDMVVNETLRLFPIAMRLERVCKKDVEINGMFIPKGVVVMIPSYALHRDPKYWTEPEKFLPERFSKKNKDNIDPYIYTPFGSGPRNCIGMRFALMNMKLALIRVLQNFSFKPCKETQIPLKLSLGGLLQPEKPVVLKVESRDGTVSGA
# In short: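 Quantitative HTS format: compounds preincubated with 20nM human CYP3A4 and Luciferin-PPXE substrate at KM, reaction started by NADPH regeneration, stopped after 60 min, luciferase luminescence read 20 min later.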
# [8] = target: DNA dC->dU-editing enzyme APOBEC-3G (Homo sapiens) (UniProt Q9HC16); assay: qHTS for inhibitors of Vif-A3G interactions: Validation (AID 588379; active means well fitted curve in the direction sought with a large enough effect; an effect the other way counts as inactive or inconclusive; further: 0% is about no effect)
# DNA dC->dU-editing enzyme APOBEC-3G (Homo sapiens), sequence (Q9HC16 whole entry, looked up): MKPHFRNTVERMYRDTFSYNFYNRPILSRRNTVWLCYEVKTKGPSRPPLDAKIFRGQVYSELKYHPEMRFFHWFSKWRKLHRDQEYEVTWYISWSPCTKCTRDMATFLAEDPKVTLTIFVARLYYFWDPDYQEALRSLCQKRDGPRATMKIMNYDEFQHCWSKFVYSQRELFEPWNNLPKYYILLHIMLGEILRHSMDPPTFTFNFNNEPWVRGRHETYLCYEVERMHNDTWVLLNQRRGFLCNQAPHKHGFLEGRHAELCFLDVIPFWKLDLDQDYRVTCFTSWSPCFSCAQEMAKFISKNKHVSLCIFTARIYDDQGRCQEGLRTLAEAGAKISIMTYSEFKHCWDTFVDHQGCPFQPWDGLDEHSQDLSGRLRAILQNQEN
# In short: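 HeLa cells stably expressing Vif and A3G-eYFP, 700 cells/well, incubated overnight at 37 deg C, then exposed to compound overnight at 37 deg C. Inhibition of Vif-mediated degradation read as increased yellow fluorescence (Ex 488/Em 500-530) by laser-scanning cytometry.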
# [9] = target: Mitogen-activated protein kinase 10 (Mus musculus) (UniProt Q61831); assay: JNK3 AlphaScreen Assay (AID 530);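 further: kinase came from lysate of stimulated human HepG2 cells; signal reports phosphorylation of biotinylated GST-cJun 1-79 at Ser73 with 10 µM ATP; on the % scale 0 is the no-effect control and ±100 the full control effect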
# In short: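 Room-temperature AlphaScreen kinase assay; pre-activated HepG2 lysate as JNK3 source, biotin-GST-cJun(1-79) substrate, 10 uM ATP, compound 15 min preincubation.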
# [10] = target: 3',5'-cyclic-AMP phosphodiesterase 4B (Homo sapiens) (UniProt Q07343); assay: qHTS Assay for Inhibitors of PDE-IV (AID 607; active means well fitted activation curve with a large enough effect in the main read-out, with a control signal flat, not every such curve was filed as active; further: % of control where 0% means no effect)
# 3',5'-cyclic-AMP phosphodiesterase 4B (Homo sapiens), sequence (Q07343 whole entry, looked up): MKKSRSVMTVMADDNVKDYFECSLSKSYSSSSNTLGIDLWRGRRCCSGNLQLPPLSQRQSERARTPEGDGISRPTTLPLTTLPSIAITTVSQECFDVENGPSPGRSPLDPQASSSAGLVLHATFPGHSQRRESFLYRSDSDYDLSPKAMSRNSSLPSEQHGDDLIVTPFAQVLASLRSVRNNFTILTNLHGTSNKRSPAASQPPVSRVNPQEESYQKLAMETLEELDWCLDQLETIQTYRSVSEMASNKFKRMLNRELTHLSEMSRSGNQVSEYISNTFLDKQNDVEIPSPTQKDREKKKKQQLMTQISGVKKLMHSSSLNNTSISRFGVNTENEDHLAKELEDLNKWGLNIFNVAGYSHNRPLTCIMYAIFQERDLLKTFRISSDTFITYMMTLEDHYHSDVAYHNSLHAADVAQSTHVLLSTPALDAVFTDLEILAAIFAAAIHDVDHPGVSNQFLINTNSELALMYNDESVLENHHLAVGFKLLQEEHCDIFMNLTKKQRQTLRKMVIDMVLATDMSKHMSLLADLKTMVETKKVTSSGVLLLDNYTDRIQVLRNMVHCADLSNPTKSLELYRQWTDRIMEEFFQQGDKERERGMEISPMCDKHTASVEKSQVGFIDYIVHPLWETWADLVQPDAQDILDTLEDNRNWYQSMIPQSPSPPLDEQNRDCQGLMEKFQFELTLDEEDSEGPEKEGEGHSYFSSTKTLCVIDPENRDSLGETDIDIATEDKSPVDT
# In short: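 Live HEK293 cells with a modified cyclic nucleotide-gated (CNG) channel report intracellular cAMP via membrane-potential dye fluorescence (ex 535/em 590 nm). Endogenous PDE-IV was targeted. Compounds were tested at up to 22.9 uM final; RO 20-1724 100 uM served as control.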
# [11] = qHTS Assay for Identification of Small Molecule Agonists for Thrombopoietin (TPO) Signaling Pathway (AID 917; active means well fitted curve in the direction sought with a large enough effect; an effect the other way counts as inactive or inconclusive; further: on the % scale 0 is the no-effect control and ±100 the full control effect)
# In short: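 Luminescence from a Glycoprotein IIb promoter–driven luciferase reporter served as read-out in murine Ba/F3 cells carrying the human TPO receptor. Cells, deprived of IL-3 overnight, received compounds with 26 pM TPO and were incubated 24 hrs at 37 C.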
# [12] = target: Pyruvate kinase (Leishmania mexicana) (UniProt Q27686); assay: qHTS Validation Assay for Inhibitors of Leishmania Mexicana Pyruvate Kinase (AID 945; active means well fitted curve in the direction sought with a large enough effect; an effect the other way counts as inactive or inconclusive;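 further: 0% = DMSO only neutral control wells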)
# Pyruvate kinase (Leishmania mexicana), sequence (Q27686 2-499 E452W): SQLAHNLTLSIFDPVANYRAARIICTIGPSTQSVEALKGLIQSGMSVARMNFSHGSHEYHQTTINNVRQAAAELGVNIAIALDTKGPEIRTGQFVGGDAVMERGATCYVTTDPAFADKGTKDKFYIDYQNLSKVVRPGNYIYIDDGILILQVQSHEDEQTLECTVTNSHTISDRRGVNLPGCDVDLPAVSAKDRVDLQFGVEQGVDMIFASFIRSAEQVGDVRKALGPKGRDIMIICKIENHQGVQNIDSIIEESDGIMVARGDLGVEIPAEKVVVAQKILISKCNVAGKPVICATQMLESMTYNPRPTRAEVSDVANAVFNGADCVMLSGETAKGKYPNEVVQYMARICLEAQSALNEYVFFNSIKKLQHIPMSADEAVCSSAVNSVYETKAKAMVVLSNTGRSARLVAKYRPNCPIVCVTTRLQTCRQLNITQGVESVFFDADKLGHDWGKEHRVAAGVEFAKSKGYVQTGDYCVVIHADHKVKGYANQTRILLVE
# In short: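 Luminescent ATP detection (PKLight) after a 1 h room-temperature reaction of 0.2 nM LmPYK E451W mutant with 0.5 mM PEP and 0.1 mM ADP at pH 7.2. Activity is normalized to DMSO-only control wells.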
# [13] = target: Pyruvate kinase PKM (Homo sapiens) (UniProt P14618); assay: qHTS Assay for Activators of Human Muscle Pyruvate Kinase (AID 954; active means well fitted curve in the direction sought with a large enough effect, not every such curve was filed as active;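 further: 0% = uninhibited enzyme and -100% = no enzyme or full thiadiazolimine inhibition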)
# Pyruvate kinase PKM (Homo sapiens), sequence (P14618 whole entry, looked up): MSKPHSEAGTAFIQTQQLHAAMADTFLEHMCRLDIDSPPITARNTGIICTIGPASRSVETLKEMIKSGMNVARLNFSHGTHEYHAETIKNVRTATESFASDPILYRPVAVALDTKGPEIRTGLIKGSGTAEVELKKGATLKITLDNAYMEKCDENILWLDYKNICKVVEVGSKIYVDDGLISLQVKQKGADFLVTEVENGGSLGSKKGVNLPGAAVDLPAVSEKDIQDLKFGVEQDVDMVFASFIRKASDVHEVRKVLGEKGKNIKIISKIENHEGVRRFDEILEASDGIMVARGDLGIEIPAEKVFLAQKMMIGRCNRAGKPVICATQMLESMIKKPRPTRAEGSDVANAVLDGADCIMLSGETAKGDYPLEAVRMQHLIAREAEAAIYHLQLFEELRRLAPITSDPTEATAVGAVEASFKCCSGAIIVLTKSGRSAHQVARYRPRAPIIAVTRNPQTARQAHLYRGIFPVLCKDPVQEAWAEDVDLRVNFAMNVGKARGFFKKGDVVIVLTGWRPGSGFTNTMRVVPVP
# In short: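 Enzyme was run at intermediate activity so both inhibitors and activators could be detected. ATP formed from ADP and PEP by 0.1 nM human PKM2 during a 1 h room-temperature incubation was quantified by coupled luciferase luminescence.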
# [14] = target: Alpha-galactosidase A (Homo sapiens) (UniProt P06280); assay: Counterscreen for Glucocerebrosidase Inhibitors: qHTS Assay for Human alpha-Galactosidase at pH 4.5 (AID 992; active means well fitted curve in the direction sought with a large enough effect; an effect the other way counts as inactive or inconclusive; further: 0% is about no effect)
# Alpha-galactosidase A (Homo sapiens), sequence (P06280 whole entry, looked up): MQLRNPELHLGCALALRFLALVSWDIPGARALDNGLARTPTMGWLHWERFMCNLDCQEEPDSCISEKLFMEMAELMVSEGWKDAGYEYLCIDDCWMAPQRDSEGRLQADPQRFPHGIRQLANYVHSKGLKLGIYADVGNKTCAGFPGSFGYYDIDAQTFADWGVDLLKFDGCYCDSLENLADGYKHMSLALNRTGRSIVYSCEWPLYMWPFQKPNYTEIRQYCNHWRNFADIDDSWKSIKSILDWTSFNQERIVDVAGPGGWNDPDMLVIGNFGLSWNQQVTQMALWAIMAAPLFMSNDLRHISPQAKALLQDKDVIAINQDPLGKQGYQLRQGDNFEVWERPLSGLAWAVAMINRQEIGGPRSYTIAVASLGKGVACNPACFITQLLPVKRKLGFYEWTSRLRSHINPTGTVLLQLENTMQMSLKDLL
# In short: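 Read-out is 4-methylumbelliferone fluorescence (365 nm excitation, 440 nm emission) after a pH 10 NaOH/glycine stop. Reactions held 2 nM enzyme and 80 uM substrate at pH 4.5 for 20 min at room temperature.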
# [15] = target: alpha-glucosidase (Oryza sativa, rice) (UniProt Q653V4); assay: Counterscreen for Glucocerebrosidase Inhibitors: qHTS Assay for Rice alpha-Glucosidase at pH 5.0 (AID 997; active means well fitted curve in the direction sought with a large enough effect; an effect the other way counts as inactive or inconclusive;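 further: 0% = full activity with enzyme and -100% = basal without enzyme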)
# In short: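 Rice alpha-glucosidase (4 nM final) with 400 uM 4-methylumbelliferyl-alpha-D-glucopyranoside in citrate buffer pH 5.0, 20 min at room temperature, stopped at pH 10; fluorescence 365/440 nm, compounds 0.7 nM–77 uM, AC50 from Hill fits.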
smiles,measurement,setting,value
CN(Cc1ccccc1)Cc1c[nH]c2ccccc12,"activity change, negative = inhibition",[1],15.6%
same,"activity change, negative = inhibition",[2],-28.7%
same,"activity, negative = inhibition",[3],7.69%
same,Potency,[4],> 20.6 µM
same,activation,[5],-19.8%
N#Cc1c(NC(=O)CCC(=O)O)sc2c1CCCC2,"activity change, negative = inhibition",[1],-1.32%
same,"activity change, negative = inhibition",[2],-1.33%
same,"activity, negative = inhibition",[3],-10%
same,Potency,[4],> 20.6 µM
same,activation,[5],-23.4%
Cc1ccc(-c2n[nH]c(=O)c3ccccc23)cc1S(=O)(=O)NCCN1CCOCC1,"activity change, negative = inhibition",[1],1.31%
same,"activity change, negative = inhibition",[2],-9.43%
same,"activity, negative = inhibition",[3],1.81%
same,Potency,[4],> 20.6 µM
same,activation,[5],-17.3%
CN(C)c1ccc(C=Nc2cnn(C)c2C(N)=O)cc1,"activity change, negative = inhibition",[1],-9.71%
same,"activity change, negative = inhibition",[2],2.44%
same,"activity, negative = inhibition",[3],-12.3%
same,Potency,[4],> 20.6 µM
same,activation,[5],-1.16%
CSc1ccccc1NC(=O)c1c(Br)cnn1C,"activity change, negative = inhibition",[1],-8.39%
same,"activity change, negative = inhibition",[2],-10.8%
same,"activity, negative = inhibition",[3],1.88%
same,Potency,[4],> 20.6 µM
same,activation,[5],27.6%
COc1ccc2c(c1)c(C(=O)CN1CCOCC1)c(C)n2C,"activity change, negative = inhibition",[1],12%
same,"activity change, negative = inhibition",[2],0.787%
same,"activity, negative = inhibition",[3],10.6%
same,Potency,[4],> 20.6 µM
same,activation,[5],8.25%
Cc1cccc(OCC(=O)NCC(=O)n2nc(C)cc2C)c1,"activity change, negative = inhibition",[1],2.67%
same,"activity change, negative = inhibition",[2],12.1%
same,"activity, negative = inhibition",[3],4.06%
same,Potency,[4],> 20.6 µM
same,activation,[5],14.3%
CCOC(=O)C1(C(=O)OCC)C(c2ccccc2)CC(O)N1C(C)=O (configuration not stated),"activity change, negative = inhibition",[1],5.72%
same,"activity change, negative = inhibition",[2],2.25%
same,"activity, negative = inhibition",[3],-1.29%
same,Potency,[4],> 20.6 µM
same,activation,[5],15.4%
Cc1ccc(C)n1Cc1ccc(C(=O)O)cc1,"activity change, negative = inhibition",[1],2.78%
same,"activity change, negative = inhibition",[2],-7.86%
same,"activity, negative = inhibition",[3],6%
same,Potency,[4],> 20.6 µM
same,Potency,[6],1.41 µM (active)
C=CCc1cccc(/C=N/c2ncn[nH]2)c1O,"activity change, negative = inhibition",[1],-5.91%
same,"activity change, negative = inhibition",[2],-19.8%
same,"activity, negative = inhibition",[3],5.03%
same,Potency,[4],> 20.6 µM
same,activation,[5],26.2%
Cc1ccc(S(=O)(=O)N(CC(O)CN2CCOCC2)c2cc(Cl)ccc2Cl)cc1 (configuration not stated),"activity change, negative = inhibition",[1],0.294%
same,"activity change, negative = inhibition",[2],-11%
same,"activity, negative = inhibition",[3],-1.96%
same,Potency,[4],> 20.6 µM
same,activation,[5],11.1%
CCCOc1ccc(Cn2c(O)cc(=O)[nH]c2=O)cc1,"activity change, negative = inhibition",[1],-5.5%
same,"activity change, negative = inhibition",[2],7.39%
same,"activity, negative = inhibition",[3],-0.906%
same,Potency,[4],> 20.6 µM
same,activation,[5],16.1%
CC(C)CNC(=O)c1c(N)n(/N=C/c2cccnc2)c2nc3ccccc3nc12,"activity change, negative = inhibition",[1],9.25%
same,"activity change, negative = inhibition",[2],329% [activator] (active)
same,"activity, negative = inhibition",[3],16.6%
same,Potency,[4],> 20.6 µM
same,Potency,[5],10 µM (active)
CC(C)(C)NCc1cc2ccccc2[nH]c1=O,"activity change, negative = inhibition",[1],-4.82%
same,"activity change, negative = inhibition",[2],-24.2%
same,"activity, negative = inhibition",[3],3.71%
same,Potency,[4],> 20.6 µM
same,activation,[5],-14.6%
CCOC(=O)CSc1nnc(C)c(=O)[nH]1,"activity change, negative = inhibition",[1],12.3%
same,"activity change, negative = inhibition",[2],-0.387%
same,"activity, negative = inhibition",[3],-1.23%
same,Potency,[4],> 20.6 µM
same,activation,[5],-0.909%
CCOC(=O)C(CC(=O)O)N1CCCCC1 (configuration not stated),"activity change, negative = inhibition",[1],4.69%
same,"activity change, negative = inhibition",[2],10.9%
same,"activity, negative = inhibition",[3],3.36%
same,Potency,[4],> 20.6 µM
same,activation,[5],11.2%
COC1=CC(=O)CC(C)C12Oc1c(Cl)c(OC)cc(OC)c1C2=O (configuration not stated),"activity change, negative = inhibition",[1],-16.1%
same,"activity change, negative = inhibition",[2],-12.3%
same,"activity, negative = inhibition",[3],4.38%
same,Potency,[4],> 20.6 µM
same,Potency,[7],inactive
same,outcome,[8],inactive
Cc1nn(C)cc1C1C2=C(CC(C)(C)CC2=O)OC2=C1C(=O)CC(C)(C)C2,"activity change, negative = inhibition",[1],3.4%
same,"activity change, negative = inhibition",[2],-23.9%
same,"activity, negative = inhibition",[3],4.21%
same,Potency,[4],> 20.6 µM
same,activation,[5],1.79%
CCOc1ccc(NC(=O)CSC2=C(C#N)C(c3ccc4c(c3)OCO4)CC(=O)N2)cc1 (configuration not stated),"activity change, negative = inhibition",[1],-17.2%
same,"activity change, negative = inhibition",[2],-5.95%
same,"activity, negative = inhibition",[3],-3.62%
same,Potency,[4],> 20.6 µM
same,activation,[5],-0.0576%
CC(=O)[C@@]1(O)CC[C@@H]2[C@@H]3CCC4=CC(=O)CC[C@@]4(C)[C@H]3CC[C@]21C,"activity change, negative = inhibition",[1],4.89% [at 38 µM]
same,"activity change, negative = inhibition",[2],-13.4% [at 38 µM]
same,"activity, negative = inhibition",[3],-11.8% [at 38 µM]
same,Potency,[4],0.162 µM (active)
same,Potency,[9],inactive
same,Potency,[10],inactive
same,Potency,[11],inactive
same,Potency,[12],inactive
same,outcome,[13],inactive
same,outcome,[14],inactive
same,outcome,[15],inactive
